Only some compounds are listed: those with a hit (about 1.6% of all), similar ones and a draw of the others.
PERK inhibitor: blocks human PERK kinase; Q9NZJ5; CHO PERK-DD fusion, SEAP luminescence translation reporter; inhibition, % at 5.6 µM; 220,000 compounds, 0.17% hits; AID 1416;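 active = inhibition above the mean inhibition of all tested compounds plus 3 SD, set separately per screening campaign, cut at about 2.9% in these data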;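 note: PERK kinase domain activated by AP20187 dimerizer at 100 nM; 0% = DMSO with dimerizer and 100% = rapamycin at 8.4 µM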
PABP FP inh: blocks human PABP binding to poly(A) RNA | fluorescence polarization | P11940 | 290,000 compounds, 1% hits | AID 2014 | inhibition, % at 35 µM;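 note: calls also rest on retests at 20 µM and on dose response follow-up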
Target sequence (P11940 whole entry, looked up): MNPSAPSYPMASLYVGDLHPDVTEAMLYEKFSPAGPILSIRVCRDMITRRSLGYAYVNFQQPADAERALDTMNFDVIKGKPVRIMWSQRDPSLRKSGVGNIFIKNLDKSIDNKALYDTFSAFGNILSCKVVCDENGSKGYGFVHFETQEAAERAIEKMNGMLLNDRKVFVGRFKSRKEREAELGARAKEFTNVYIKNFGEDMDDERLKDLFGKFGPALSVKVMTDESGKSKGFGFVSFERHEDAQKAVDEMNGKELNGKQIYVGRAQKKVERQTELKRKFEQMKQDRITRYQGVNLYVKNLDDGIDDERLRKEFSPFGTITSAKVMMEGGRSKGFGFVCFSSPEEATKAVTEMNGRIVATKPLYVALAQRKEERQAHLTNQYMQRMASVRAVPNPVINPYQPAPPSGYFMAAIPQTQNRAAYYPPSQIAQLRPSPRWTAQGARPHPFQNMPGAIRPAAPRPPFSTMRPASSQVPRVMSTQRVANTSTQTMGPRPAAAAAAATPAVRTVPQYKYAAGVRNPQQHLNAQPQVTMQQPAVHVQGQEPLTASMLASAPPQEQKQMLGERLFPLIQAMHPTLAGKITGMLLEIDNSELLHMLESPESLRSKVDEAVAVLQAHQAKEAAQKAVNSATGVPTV
eIF4E 4G PPI: eIF4E/eIF4G interaction inhibition in translation initiation; 220,000 compounds, 0.37% hits; TR-FRET eIF4E-eIF4GI(517-606) binding, 2 h; P63073+Q04637; inhibition, % at 21.7 µM;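 active = inhibition above about 30%, limit read from the data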;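 note: 0% = full FRET control wells and 100% = background wells lacking eIF4GI fragment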
eIF4H inh: inhibitors of RNA binding by human eIF4H. AID 2012. Q15056. 290,000 compounds, 0.94% hits. eIF4H fluorescence polarization binding assay. inhibition, % at 35 µM;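 note: calls also rest on retests at 20 µM and on dose response follow-up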
MLLE-PAM2 inh: blocks PAM2 peptide binding to the PABP1 MLLE domain. P11940. GST-MLLE / FITC-PAM2 fluorescence polarization. inhibition, % at 20 µM. 360,000 compounds, 0.36% hits. AID 588489; in the data active = inhibition above about 35%, passing the limit was not always enough;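 note: plate controls were DMSO wells with GST-MLLE for no effect and wells lacking GST-MLLE protein for full effect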
Active calls of the source: *; ? = inconclusive; nt = no result shown; [ ] = remark or other dose. Unless noted, the rule behind the calls is not given here.

SMILES | PERK inhibitor | PABP FP inh | eIF4E 4G PPI | eIF4H inh | MLLE-PAM2 inh
O=c1[nH]ncn1-c1cccc(C(F)(F)F)c1 | -0.8 | 32.2 | -5.0 | 58.8* | 0.1
O=C(Nc1ccc2nc(-c3ccco3)c(-c3ccco3)nc2c1)NC1CC1 | -0.3 | -6.1 | 40.8*[fluorescence artefact?] | 98.7 | 18.2
Cc1ccccc1-c1nnc2s/c(=C\c3ccc(N(C)C)cc3)c(=O)n12 | nt | 90.6* | nt | 82.4* | nt
Cc1ccc(C(=O)NC(=S)Nc2ccc(N3CCN(C(=O)c4ccco4)CC3)cc2)cc1 | nt | 5.7 | nt | -5.7 | 40.4*
CSc1nsc(NC(=O)OCc2ccc(Cl)cc2)n1 | nt | 15.0 | nt | 1.6 | -3.4
O=C(C[n+]1cccc2ccccc21)c1ccc(Cl)cc1 | nt | 22.7* | nt | 71.3 | -0.7
O=C(O)c1ccc2c(c1)NC(=O)C(N1CCCC1)S2 (stereo not drawn) | -0.4 | 35.3 | 0.9 | 49.3 | 54.8*
COc1ccc(-c2ccc(SCC(=O)Nc3nnc(C)s3)nn2)cc1 | 0.7 | 13.9* | 2.2 | 54.8* | -6.8
Cc1cc2cc(CNC(=O)c3ccc(Br)o3)ccc2n1C | nt | 49.9 | -15.1 | 31.1 | 62.3*
CCC(=O)N1CCN(c2ccc(NC(=S)NC(=O)COc3ccccc3)cc2)CC1 | 0.3 | -3.3 | -3.4 | -3.3 | 24.0
CC(C)CC(=O)N1CCN(Cc2cccc(F)c2)CC1 | 0.0 | 4.2 | 72.5* | -2.7 | 0.6
CSc1nsc(SCC(=O)N2CCc3ccccc32)n1 | -0.8 | 7.8 | 37.8* | 5.9 | 7.9
CC(=O)[C@H]1[C@@H]2C(=O)N(c3cccc(Cl)c3)C(=O)[C@@H]2[C@H]2c3ccccc3C=CN21 | 0.8 | 55.5* | -9.1 | 62.0 | 23.0
O=c1[nH]c(Nc2ccccc2Cl)cc2ccccc12 | nt | nt | nt | nt | 12.0
CC(C)(NC(=O)N1CCCC1)c1cccc(C(C)(C)NC(=O)N2CCCC2)c1 | -1.0 | -12.8 | -10.3 | -8.1 | 0.6
CCC(C)c1c(O)nc(SCc2ccccc2)[nH]c1=O (stereo not drawn) | 0.7 | -0.8 | -4.0 | 7.2 | 3.3
O=C(O)C1Nc2c(O)cccc2C2C=CCC12 (stereo not drawn) | 0.4 | 6.4 | 48.5*[fluorescence artefact?] | 99.3* | -1.0
Cc1cc(C)c2c(CN3CCCC3)cc(=O)oc2c1 | nt | nt | nt | nt | -1.8
Cn1c(SCC(=O)c2ccccc2)nnc1-c1ccco1 | 0.6 | -8.4 | -0.2 | -1.7 | 10.5
Cn1c(CNc2ccccc2O)nc2ccccc21 | 0.8 | 69.2* | -3.2 | 86.4* | 2.1
NS(=O)(=O)c1ccc(N=Nc2ccc(=O)[nH]c2O)cc1 | -0.8 | 71.0* | 37.2* | 90.2* | -4.7
Cc1ccc(C(=O)Nc2cccc(-c3cnc4ccccc4n3)c2)cc1 | 1.1 | -6.9 | -3.0 | -1.7 | 3.9
Cc1ccc(C2CC(=O)N3CN(c4ccc(Br)cc4)CSC3=C2C#N)o1 (stereo not drawn) | 0.5 | 91.6* | 10.8 | 41.2* | -58.7
COc1ccc(NC(=O)c2sc3nc(Cc4ccccc4)cc(C(F)(F)F)c3c2N)cc1OC | -0.4 | -2.6 | 1.3 | 1.5 | -5.0
CCN1/C(=C/c2ccc3ccccc3[n+]2CCCS(=O)(=O)[O-])C=Cc2cc(C)ccc21 | nt | 32.0 | nt | -25.3 | -180.5
SMILES | PERK inhibitor | PABP FP inh | eIF4E 4G PPI | eIF4H inh | MLLE-PAM2 inh
O=C(/C=C/c1cn(CC(O)CN2CCOCC2)c2ccccc12)c1cccs1 (stereo not drawn) | -0.2 | 44.3* | 3.4 | 97.7 | nt
Cc1ccc2c(c1)N(C)/C(=C/c1cccc[n+]1CCO)S2 | nt | 65.8* | nt | -1.7 | -133.1
COc1ccc(C)cc1S(=O)(=O)N(CC(=O)Nc1cccc([N+](=O)[O-])c1)c1cc(C)cc(C)c1 | 1.1 | -12.6 | -2.2 | -1.7 | 1.2
O=C(CSc1nc(C2CC2)nc2ccccc12)Nc1ccccc1 | nt | 15.8 | nt | -2.2 | -4.0
CC(C)N(C(=O)Nc1ccc2nsnc2c1)C(C)C | 1.2 | 83.4* | 2.7 | 101.1* | nt
N=C1/C(=C/c2cccn2-c2ccc([N+](=O)[O-])cc2)C(=O)N=C2SC=CN12 | -0.2 | -18.2 | 1.3 | 14.7 | -5.0
COCCCn1c(=N)c(C(N)=S)cc2c(=O)n3cccc(C)c3nc21 | nt | nt | nt | nt | 21.8
Cc1ccc(S(=O)(=O)c2c(N)n(/N=C/c3ccco3)c3nc4ccccc4nc23)cc1C | 0.5 | 44.1 | -2.9 | 9.0 | -13.7
O=C(Cn1cc2c(n1)CCCC2)NCC1CCCO1 (stereo not drawn) | 3.2* | 0.5 | -3.7 | 5.4 | 4.0
Nc1ccc2[nH]ncc2c1 | 0.8 | 8.4* | 4.0 | 56.6* | 3.9
NC(=O)CSc1nc(C23CC4CC(CC(C4)C2)C3)nc2ccccc12 | 0.4 | 58.7* | 2.7 | -0.6 | 2.0
N=C1S/C(=C\c2ccc(-c3ccccc3C(=O)O)o2)C(=O)N1c1ccc2c(c1)OCO2 | 1.6 | 62.8* | 8.1 | 87.3* | -72.4
Cc1ccc(S(=O)(=O)N2CCN(CCOc3ccccc3)CC2)cc1 | nt | nt | nt | nt | -5.7
Cc1ccc(-c2ccc(C3C(C#N)=C(N)Oc4n[nH]c(C)c43)o2)cc1 (stereo not drawn) | 1.4 | 75.8* | 1.0 | 53.7* | -16.4
CCN(CC)c1ccc2cc(C(=O)Nc3ccc(-n4cnnn4)c(OC)c3)c(=O)oc2c1 | nt | 78.2* | nt | 76.0* | nt
O=C(CCc1ccc(O)c(O)c1)N/N=C/c1cc2c(cc1[N+](=O)[O-])OCO2 | nt | 60.7* | nt | 94.0* | 15.4
CCCCCCNC(=O)N[C@H](C(=O)NCCC[C@H]1CN2C(=NC[C@H]2C)N1CCC(c1ccccc1)c1ccccc1)C(C)O (stereo partly drawn) | nt | -14.6 | 52.6* | 5.3 | nt
CCC(c1nnnn1Cc1ccco1)N(Cc1ccccc1OC)Cc1cc2cc(C)ccc2[nH]c1=O (stereo not drawn) | 1.1 | -1.2 | -7.1 | -4.8 | -20.5
CCC(C(=O)NC(C)CCc1ccccc1)n1nc(C)n2c(cc3occc32)c1=O (stereo not drawn) | 0.1 | 12.2 | 2.3 | 11.7 | 3.5
CCn1cc(C(=O)O)c(=O)c2cc(S(=O)(=O)N(C)C)ccc21 | 3.2* | -1.5 | -1.7 | -3.4 | -0.2
COc1ccc(Oc2ncnc3sccc23)cc1 | 0.3 | -7.3 | 1.7 | -12.2 | -9.3
O=C(Nc1ccccc1C(=O)O)c1ccccc1 | 0.6 | 12.4 | -1.3 | 48.6 | -0.6
CC(C)=CCc1c(O)ccc2c1OC(c1ccc(O)c(O)c1)CC2=O (stereo not drawn) | 1.1 | 6.8 | 3.1 | 9.3 | -19.4
CCOC(=O)N1CCC(Nc2c(Nc3ccc(F)cc3)c(=O)c2=O)CC1 | 1.9 | 2.2 | -0.2 | -3.9 | -3.1
O=C1CSC(=S)N1/N=C/c1cccnc1 | -0.2 | -1.6 | -5.5 | -7.5 | 43.5*
Cc1ccc(-n2c(C)cc(C(=O)CN3CCOCC3)c2C)cc1 | 0.7 | 0.1 | 5.1 | -6.2 | 6.9
Cc1ccc(/C=N/NC(=O)c2cc3c(ccc4ccccc43)o2)o1 | nt | 6.2 | nt | -5.9 | -1.4
Cc1nc(C)c(C(=O)Nc2nc3c(C)cccc3s2)o1 | 0.4 | 10.9* | 11.6 | 70.2* | -1.3
Cc1ccc(CC(NC(=O)c2ccccc2)C(=O)NC(Cc2ccccc2)C(=O)O)cc1 (stereo not drawn) | 0.1 | 9.7 | -4.0 | -0.1 | -5.5
COC(=O)C1=C(C)N(Cc2ccccc2)C(=NCc2ccc(OC)cc2)N[C@H]1c1cccc(F)c1 | nt | 57.9* | nt | 1.4 | -114.6

Compound activity from PubChem BioAssay.
